# Measurements from PubChem BioAssay AID488832 (National Center for Advancing Translational Sciences (NCATS), 2010).
# Results filed as inconclusive are left out. Active and inactive are the calls of the source. Calls follow the shape of the dose curve; as a rule, active = well fitted activation curve with a large enough effect; inconclusive = small, poorly fitted or top-dose-only effect; inactive = no such curve, though single readings can be large or run the other way.
# Assay: Confirmation Concentration-Response Assay for Enhancers of SMN2 Splice Variant Expression for Further Probe SAR
# Conditions: HEK293 SMN2 exon7-luciferase splicing reporter, luminescence, 30-36 h; series mostly up to 46.1 µM; activity, positive = activation: at the top concentration
# Text: NIH Chemical Genomics Center [NCGC] NIH Molecular Libraries Probe Production centers Network [MLPCN] MLPCN Grant: R03 MH084179-01 Assay Submitter (PI): Elliot Androphy NCGC Assay Overview: Spinal muscular atrophy (SMA) is caused by insufficient levels of the survival motor neuron protein SMN. The SMN locus on chromosome 5q13 contains two inverted copies of SMN called SMN1 and SMN2 which are 99% identical at the amino acid level. SMN1 is a fully functional protein and SMN2 skips exon 7 90% of the time. Skipping of exon 7 produces non-functional protein product. 10% of the SMN2 protein includes exon 7 and is fully functional. In the SMA disease state, mutations in the SMN1 locus are the cause of the disease state. Because only 10% of SMN2 is of the fully functional form, it is not sufficient to overcome the deficiency produced by the loss of the SMN1 product. A therapy that either increase the amount of SMN2 product made or to increase the inclusion of exon 7 has been proposed for the treatment of SMA. We have designed an assay to identify small molecules that can increase the amount of functional SMN2 product by appending a luciferase reporter gene after the native SMN2 gene, such that inclusion of exon 7 in the expressed product places the luciferase sequence in frame, thus generating functional luciferase enzyme.
# NCGC Assay Protocol Summary: This screen utilizes a luciferase reporter gene assay, combining the promoter with the major portion of the native SMN2 cDNA (exons 1 -7, intron 8 , exon 8 fused to luciferase) stably expressed in HEK293 cells. Compounds that increase luciferase signal presumably enhance expression of the functional SMN2 splice variant. Passaging media contained DMEM w/ glutamax (+phenol red) 10% FCS, 1x pen/strep, 200 ug/ml hygro, 1x sodium pyruvate. Assay media contained DMEM w/ glutamax (-phenol red) 10% FCS, 1x pen strep, 1x pyruvate Sequence, Parameter, Value, Description (1) Cells, 5 uL, 2000 cells/well, 1536 TC treated White solid bottom plate (2) Time, 10-12 hours, 37C 5% CO2 (3) Compound, 23 nl, MLSMR Library (4) Control Compound, 23 nL, Sodium butyrate st 4.5mM (final) conc (5) Time, 30-36 hours, 37C 5% CO2 (6) Reagent, 3 ul, One Glo (TM) from Promega (7) Time, 5-15 minutes, Room temp (8) Detector, Viewlux: luminescent read, 60 second integration, high speed 2x binning Keywords: Spinal muscular atrophy, SMA, SMN2, high throughput screening, MLSMR, MLPCN, NIH Roadmap, qHTS and NCGC
Structure (SMILES),"activity, positive = activation",Potency
NC(=O)C1CCN(c2ncc(Br)cn2)CC1,4.35% (inactive),
O=C(NCCCCc1ccccc1)C1CCN(c2nc(-c3ccc(Br)cc3)cs2)CC1,4.35% (inactive),
NC(=O)C1CCN(c2ncnc(-c3ccc4c(c3)OCCCO4)n2)CC1,,2440 nM (active)
NC(=O)C1CCN(c2nc(-c3ccc(Cl)cc3)cs2)CC1,,1090 nM (active)
Brc1ccc(-c2csc(N3CCNCC3)n2)cc1,-82.8% (inactive),
Cc1ccc(-c2cnc(N3CCC(C(N)=O)CC3)s2)cc1,,68.8 nM (active)
N#Cc1ccccc1-c1csc(N2CCC(C(N)=O)CC2)n1,10% (inactive),
NC(=O)C1CCN(c2ncc(-c3ccc(Cl)cc3)s2)CC1,,137 nM (active)
NC(=O)C1CCN(c2nc(-c3ccccc3[N+](=O)[O-])cs2)CC1,,15400 nM (active)
CCOC(=O)C1CCN(c2ncc(-c3ccc4c(c3)OCCCO4)s2)CC1,,27.4 nM (active)
CN(C)c1cccc(-c2cc(N3CCC(C(N)=O)CC3)ncn2)c1,,4870 nM (active)
CC(C)(C)OC(=O)NC1CCN(c2nc(-c3ccc(Br)cc3)cs2)CC1,-21.7% (inactive),
O=C(NCc1ccccc1)C1CCN(c2nc(-c3ccc(Br)cc3)cs2)CC1,-4.76% (inactive),
CSc1ccc(-c2cnc(N3CCC(C(N)=O)CC3)s2)cc1,,31 nM (active)
Cc1ccc(-c2ccnc(N3CCC(C(N)=O)CC3)n2)cc1,,308 nM (active)
CN(C)c1cccc(-c2cnc(N3CCC(c4ncc[nH]4)CC3)s2)c1,,3450 nM (active)
COc1ccc(-c2cnc(N3CCC(C(N)=O)CC3)s2)cc1OC,,7720 nM (active)
O=S(=O)(c1ccccc1)N1CCN(c2nc(-c3ccc(Br)cc3)cs2)CC1,7.14% (inactive),
CC(C)Oc1ccc(-c2csc(N3CCC(C(N)=O)CC3)n2)cc1,,3870 nM (active)
CN(C)c1cccc(-c2ccnc(N3CCC(C(N)=O)CC3)n2)c1,,688 nM (active)

Structure (SMILES),"activity, positive = activation",Potency
NC(=O)C1CCN(c2nc(-c3ccc(C(F)(F)F)cc3)cs2)CC1,,867 nM (active)
CC(=O)NC1CCN(c2nc(-c3ccc(Br)cc3)cs2)CC1,-49.7% (inactive),
NC(=O)C1CCN(c2ncc(-c3ccc4c(c3)OCO4)s2)CC1,,48.7 nM (active)
CC(=O)N1CCN(c2nc(-c3ccc(Br)cc3)cs2)CC1,,2440 nM (active)
CN(C)c1cccc(-c2nnc(N3CCC(C(N)=O)CC3)s2)c1,,218 nM (active)
NC(=O)C1CCN(c2nccc(-c3ccc(Br)cc3)n2)CC1,,244 nM (active)
NC(=O)C1CCN(c2nc(-c3ccc(Oc4ccccc4)cc3)cs2)CC1,,4340 nM (active)
N#Cc1cccc(-c2csc(N3CCC(C(N)=O)CC3)n2)c1,10.7% (inactive),
Nc1nc(N)c2c(OCC3CCN(Cc4ccccc4F)CC3)cccc2n1,-92.9% (inactive),
Cc1cccc(-c2csc(N3CCC(C(N)=O)CC3)n2)c1,,15400 nM (active)
NC1CCN(c2nc(-c3ccc(Br)cc3)cs2)CC1,,1940 nM (active)
NC(=O)C1CCN(c2nc(-c3cccc4sc5ccccc5c34)cs2)CC1,,13700 nM (active)
O=C(NCCCc1ccccc1)C1CCN(c2nc(-c3ccc(Br)cc3)cs2)CC1,-47.8% (inactive),
O=C(Nc1ccccc1)C1CCN(c2ncc(-c3ccc4c(c3)OCCCO4)s2)CC1,,48.7 nM (active)
NC(=O)C1CCN(c2ncc(-c3ccc4c(c3)OCCCO4)s2)CC1,,30.7 nM (active)
NC(=O)C1CCN(c2nc(-c3ccc(N4CCCCC4)nc3)cs2)CC1,,3450 nM (active)
CN(C)c1cccc(-c2ncnc(N3CCC(C(N)=O)CC3)n2)c1,,772 nM (active)
NC(=O)N1CCN(c2nc(-c3ccc(Br)cc3)cs2)CC1,,13700 nM (active)
CC(C)Oc1cccc(-c2cnc(N3CCC(C(N)=O)CC3)s2)c1,,68.8 nM (active)
NC(=O)C1CCN(c2nccc(Cl)n2)CC1,0% (inactive),
